Screens from PubChem.
TLR4-MyD88 BLA: TLR4-MyD88 interaction inhibition in cells | AID 861 | HeLa CL3-4 TLR4/MyD88 BLA complementation, FRET ratio | inhibition, % at 8.4 µM | actives 0.18% (n = 200,000); in the data active means inhibition above about 25%
ANO1 block: blocks the mouse calcium-activated chloride channel TMEM16A. HEK293 TMEM16A/YFP iodide influx fluorescence, ionomycin. actives 1.2% (n = 310,000). normalized B-score (activity score, 25-100; higher = stronger inhibition) at 10 µM. Q8BHY3;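 active means ratio plate-corrected score three or more library SD toward inhibition, starting fluorescence score within five deviations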;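 further: score derived from kinetic fluorescence span divided by baseline fluorescence per well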
NOD2 RIPK2 PPI: NOD2-RIPK2 protein interaction inhibition. actives 0.38% (n = 360,000). inhibition, % at 4.98 µM. CHO BLA complementation NOD2-RIPK2, CCF4 ratio. O43353. AID 624267; in the data active means inhibition above about 21%
TMEM16A act: mouse TMEM16A channel activation, primary screen | AID 623877 | B-score at 10 µM | actives 0.3% (n = 340,000) | HEK293 TMEM16A/YFP-H148Q/I152L, iodide quench fluorescence; active compounds read low | Q8BHY3;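 active means fluorescence-ratio B-score plate-corrected deviation score at least 3 library SD below zero, with starting fluorescence score within 5 deviations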;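 further: channel opened by trigger with iodide after compound preincubation; score built on the fluorescence ratio of max minus min over baseline; more negative score means more quench and so TMEM16A activation or potentiation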
HTR2A ag: agonists of mouse serotonin 5-HT2A receptor (HTR2A) | activation, % at 7.6 µM | P35363 | actives 0.66% (n = 360,000) | CHO-K1 mHTR2A beta-arrestin complementation, luminescence; percent of 30 µM serotonin response | AID 624169;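 active means activation above a run cutoff, the mean activation of all tested compounds plus 3 SD, cut at about 14% in these data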
TLR9-MyD88 block: inhibitors of human TLR9-MyD88 binding; Q9NR96+Q99836; inhibition, % at 4.98 µM; actives 0.21% (n = 340,000); CHO BLA complementation TLR9-MyD88, CCF4 FRET ratio;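 active means inhibition above the mean over all tested compounds plus 3 SD, cut at about 21% in these data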
A number is an active result; i = inactive; nt = not tested or not shown. Hits are enriched below; roughly 2.4% of the tested compounds scored in any of these assays.

SMILES	TLR4-MyD88 BLA	ANO1 block	NOD2 RIPK2 PPI	TMEM16A act	HTR2A ag	TLR9-MyD88 block
Cc1[nH]n(-c2ccccc2)c(=O)c1/C=N/N1CCOCC1	nt	i	i	-7.38	i	i
CCc1ccc(C2=CC(c3cc(Br)ccc3F)n3ncnc3N2)cc1 (configuration not stated)	i	i	38.5	i	i	29.4
COc1ccccc1OCCSc1nc2ccc([N+](=O)[O-])cc2s1	i	100	i	i	i	i
O=C(CSc1nnc(-c2ccccc2)n1C1CCCCC1)Nc1ccc(S(=O)(=O)Nc2ccccn2)cc1	i	i	i	-11.9	i	i
COc1ccccc1NC(=O)CSc1c2c(nc3ccccc13)CCC2	i	i	i	i	i	i
COc1ccc(C(=O)C2CCCN(C/C=C/c3ccccc3OC)C2)c(OC)c1 (configuration not stated)	i	i	i	-5.1	i	i
NS(=O)(=O)c1ccc(CCNC(=O)CNC(=O)COc2ccccc2)cc1	nt	i	i	-4.7	i	i
CC(C)N1C(=O)S/C(=C/c2ccc(Sc3nc4ccccc4[nH]3)o2)C1=O	i	100	i	i	i	i
CCOC(=O)CC(NS(=O)(=O)c1ccc(NC(C)=O)cc1)c1ccc(OCC)cc1 (configuration not stated)	i	25	i	i	i	i
CCOC(=O)c1c(NC(C)=O)sc2c(OCC(O)CNC(C)(C)C)c(Br)ccc12 (configuration not stated)	i	i	i	-7.1	i	i
CCC(Oc1ccccc1)C(=O)Nc1ncc([N+](=O)[O-])s1 (configuration not stated)	i	25	i	i	i	i
CC1CCC(C(C)C)C(OC(=O)CSc2nc(N)cc(=O)[nH]2)C1 (configuration not stated)	i	i	i	i	i	i
O=C(Nc1nnc([C@@H]2C[C@H](O)[C@@H](CO)O2)s1)c1cccc(OC(F)(F)F)c1	nt	nt	i	nt	i	nt
COc1ccc(N=Cc2[nH]c3ccccc3c2O)cc1	i	i	i	-7.6	i	i
CC(=O)OCC1O[C@@H](O[C@@H]2C[C@H]3C(C)(C)[C@H](OC(C)=O)CC[C@]3(C)[C@H]3CC[C@]45C[C@]4(CC[C@H]5[C@@H](C)C[C@@H](O)[C@H](O)C(C)(C)O)[C@@]32C)[C@H](O)[C@@H](O)[C@@H]1O (some centres not stated)	i	100	nt	nt	nt	nt
CCC(=O)N(Cc1cc2cc(OC)ccc2[nH]c1=O)c1cc(C)ccc1C	i	i	i	i	i	i
Cc1cccc(C)c1NC(=S)N1CCCN(C)CC1	i	i	i	-5.7	i	i
CCCc1nc2cc(CC(=O)OC)ccc2o1	i	i	i	i	i	i
FC(F)C(F)(F)C(F)(F)C(F)(F)c1cc(-c2ccccc2)n[nH]1	i	100	i	i	i	i
Cc1ccc(C(=O)COC(=O)CN2C(=O)C3CC=CCC3C2=O)cc1C (configuration not stated)	nt	nt	i	nt	i	i
CCC(C)(C)NC(=O)C(NS(=O)(=O)c1cccs1)c1ccccc1 (configuration not stated)	nt	i	i	i	i	i
COc1ccc(N(CC(=O)NCCSc2ccccc2)S(=O)(=O)c2ccccc2)cc1	nt	i	i	i	i	i
Oc1ccc(Cl)cc1Sc1cc(Cl)ccc1O	nt	nt	i	-5.6	i	i
Cc1ccc(C(=O)N2CCN(c3cc(=O)[nH]nc3-c3ccccc3)CC2)cc1	i	i	i	i	i	i
Cc1ccc(S(=O)(=O)N2CCCC2CNC(=O)C(=O)NCc2cccs2)cc1 (configuration not stated)	nt	i	i	i	i	i
SMILES	TLR4-MyD88 BLA	ANO1 block	NOD2 RIPK2 PPI	TMEM16A act	HTR2A ag	TLR9-MyD88 block
O=C(CNC(=O)Cn1cnc2sc3c(c2c1=O)CCCC3)NCc1ccccn1	i	i	i	i	i	i
CCCCN(C(=O)CSc1nncn1-c1ccccc1)c1c(N)n(Cc2ccccc2)c(=O)[nH]c1=O	i	i	i	i	i	i
CCCCCCCCCC(=O)N1CCN(c2cc3c(cc2F)c(=O)c(C(=O)O)cn3CC)CC1	nt	i	i	-8.61	i	i
Cc1ccc(S(=O)(=O)NCCN2CCN(S(=O)(=O)c3ccccc3Cl)CC2)cc1	nt	nt	i	i	i	i
CCOC(=O)c1c(C)oc2cc(Br)c(OC(C)C(=O)OCC)cc12 (configuration not stated)	i	25	i	i	i	i
C=CCNC(=S)N1CCN(S(=O)(=O)c2ccc(C)cc2)CC1	nt	i	i	i	i	i
CC(C)C(c1nnnn1C1CCCC1)N(C)C1CCCCC1 (configuration not stated)	i	i	i	i	i	i
CC(C)(C)c1ccc(C(=O)Nc2sc3c(c2C(=O)O)CCC3)cc1	i	100	i	i	i	i
CC1CCC(C(C)C)C(OC(=O)Cn2c(-c3ccccc3)[n+](C)c3ccccc32)C1 (configuration not stated)	i	100	i	i	i	i
Cc1ccc(NC(=O)CSc2nc3c(c(=O)[nH]2)CN(Cc2ccc(F)cc2)CC3)cc1C	i	i	i	-11.9	i	i
Cc1c(Cl)cccc1NC(=O)CCC(=O)NNC(=O)c1ccccc1Cl	i	i	i	i	i	i
N#CC(C#N)=NNc1ccc(S(=O)(=O)N2CCCCC2)cc1	i	100	i	i	i	i
Cc1ccc(S(=O)(=O)N(C)C)cc1NC(=O)c1cc(=O)[nH]c2ccccc12	i	i	i	-6.6	i	i
Cc1ccc(S(=O)(=O)N[C@H](C(=O)N2CCC(C(=O)N[C@@H](CCC(N)=O)C(=O)O)CC2)C(C)C)cc1	nt	i	i	i	i	i
COc1ccc(C=C2SC(=O)NC2=O)cc1OC	nt	nt	i	i	i	i
COc1ccc(C2C(C(C)=O)=C(C)N=c3s/c(=C\c4ccc5c(c4)OCO5)c(=O)n32)c(OC)c1 (configuration not stated)	i	i	i	i	i	i
CCC1(c2ccc(F)cc2)NC(=O)N(CC(=O)NCC(=O)Nc2cccc(C)c2C)C1=O (configuration not stated)	nt	25	i	i	i	i
CC(=O)c1c(C)[nH]c(C(=O)Nc2c(C)n(C)n(-c3ccccc3)c2=O)c1C	i	100	i	i	i	i
CCC(OC(=O)c1ccc(S(C)(=O)=O)c([N+](=O)[O-])c1)C(=O)NC1C2CC3CC(C2)CC1C3 (configuration not stated)	nt	nt	i	nt	i	nt
COc1ccc(-c2csc(NC(=O)c3cccs3)c2C(=O)O)cc1OC	i	i	i	-41	i	i
CCCOc1ccc(/C=C/c2c([N+](=O)[O-])c(=O)n(C)c(=O)n2C)cc1	nt	i	i	i	i	i
Oc1[nH]c2ccccc2c1N=Nc1ccc(F)cc1	i	i	i	i	i	i
Cc1cc(C(=O)Nc2cccc(S(=O)(=O)N3CCCCC3)c2)c2ccccc2n1	i	i	i	i	i	i
Cc1cc(C)cc(NC(=O)COc2coc(CN3CCc4ccccc43)cc2=O)c1	nt	i	i	i	i	i
O=C(NCc1ccco1)c1cc(S(=O)(=O)N2CCOCC2)c(Cl)cc1Cl	i	nt	i	i	i	i
N#C/C(=N\Nc1ccc(S(=O)(=O)N2CCOCC2)cc1)C(N)=S	nt	i	i	i	i	i
O=C(NCC1CCCO1)C1CCN(C2CCN(CCCC3CCCC3)CC2)CC1 (configuration not stated)	i	i	i	i	i	i
CCCCCCCC/C=C\CCCCCCCC(=O)NCCO	nt	i	i	i	i	i
